# Data reported in ChEMBL document CHEMBL1961873, “Compounds: GSK PKIS; Assays: Nanosyn kinase panel” (2012).
# Key:
# [1] = target: T1, Serine/threonine-protein kinase Nek9 (Homo sapiens) (UniProt Q8TD19); conditions: at 1 µM;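 also: each value is a mean percent inhibition of NEK9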
# T1 sequence (whole entry): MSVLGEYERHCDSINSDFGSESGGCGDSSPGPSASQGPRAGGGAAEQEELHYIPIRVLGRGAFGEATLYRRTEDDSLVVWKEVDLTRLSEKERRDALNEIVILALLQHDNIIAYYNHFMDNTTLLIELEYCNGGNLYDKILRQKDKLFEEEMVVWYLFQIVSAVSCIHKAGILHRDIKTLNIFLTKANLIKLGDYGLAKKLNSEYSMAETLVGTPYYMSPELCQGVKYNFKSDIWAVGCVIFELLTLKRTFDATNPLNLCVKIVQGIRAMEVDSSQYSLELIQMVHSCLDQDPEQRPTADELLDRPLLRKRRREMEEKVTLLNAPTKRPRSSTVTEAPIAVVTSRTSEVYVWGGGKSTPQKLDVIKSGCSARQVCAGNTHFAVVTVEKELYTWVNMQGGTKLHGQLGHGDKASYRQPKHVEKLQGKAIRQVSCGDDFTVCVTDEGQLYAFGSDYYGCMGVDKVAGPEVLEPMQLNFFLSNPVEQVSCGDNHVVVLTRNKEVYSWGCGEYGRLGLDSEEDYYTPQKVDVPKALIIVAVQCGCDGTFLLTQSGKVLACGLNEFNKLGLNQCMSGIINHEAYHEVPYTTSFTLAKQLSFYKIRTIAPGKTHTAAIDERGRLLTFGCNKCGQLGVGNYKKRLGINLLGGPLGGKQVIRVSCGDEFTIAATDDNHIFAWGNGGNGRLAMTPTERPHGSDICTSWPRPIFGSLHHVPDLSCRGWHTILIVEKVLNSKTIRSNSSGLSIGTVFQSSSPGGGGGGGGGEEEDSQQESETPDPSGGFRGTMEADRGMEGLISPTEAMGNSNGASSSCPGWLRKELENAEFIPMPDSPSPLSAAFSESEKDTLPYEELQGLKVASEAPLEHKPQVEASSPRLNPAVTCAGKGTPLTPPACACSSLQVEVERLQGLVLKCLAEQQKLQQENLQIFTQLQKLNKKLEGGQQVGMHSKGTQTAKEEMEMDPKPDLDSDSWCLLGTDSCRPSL
# [2] = target: Serine/threonine-protein kinase PLK1 (Homo sapiens) (UniProt P53350); conditions: at 0.1 µM
# Serine/threonine-protein kinase PLK1 (Homo sapiens), sequence (P53350 whole entry): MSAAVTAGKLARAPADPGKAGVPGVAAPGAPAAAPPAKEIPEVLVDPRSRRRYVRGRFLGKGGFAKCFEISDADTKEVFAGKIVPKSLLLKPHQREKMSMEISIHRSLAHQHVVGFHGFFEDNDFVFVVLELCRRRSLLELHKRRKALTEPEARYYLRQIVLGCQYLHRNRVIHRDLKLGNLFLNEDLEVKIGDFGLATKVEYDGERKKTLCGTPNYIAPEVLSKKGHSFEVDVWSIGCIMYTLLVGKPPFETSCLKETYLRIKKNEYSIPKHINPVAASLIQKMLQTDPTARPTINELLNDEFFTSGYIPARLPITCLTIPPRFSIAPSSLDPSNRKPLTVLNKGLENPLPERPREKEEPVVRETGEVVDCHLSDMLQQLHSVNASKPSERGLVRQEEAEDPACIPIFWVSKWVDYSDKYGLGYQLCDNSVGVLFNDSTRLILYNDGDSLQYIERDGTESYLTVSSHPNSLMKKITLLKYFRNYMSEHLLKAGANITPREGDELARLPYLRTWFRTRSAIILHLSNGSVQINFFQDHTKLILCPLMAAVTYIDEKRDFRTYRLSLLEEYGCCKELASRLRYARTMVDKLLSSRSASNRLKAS
# [3] = target: Serine/threonine-protein kinase PLK1 (Homo sapiens) (UniProt P53350); conditions: at 1 µM
# [4] = target: T2, Dual specificity protein kinase TTK (Homo sapiens) (UniProt P33981); conditions: at 0.1 µM
# T2 sequence (whole entry): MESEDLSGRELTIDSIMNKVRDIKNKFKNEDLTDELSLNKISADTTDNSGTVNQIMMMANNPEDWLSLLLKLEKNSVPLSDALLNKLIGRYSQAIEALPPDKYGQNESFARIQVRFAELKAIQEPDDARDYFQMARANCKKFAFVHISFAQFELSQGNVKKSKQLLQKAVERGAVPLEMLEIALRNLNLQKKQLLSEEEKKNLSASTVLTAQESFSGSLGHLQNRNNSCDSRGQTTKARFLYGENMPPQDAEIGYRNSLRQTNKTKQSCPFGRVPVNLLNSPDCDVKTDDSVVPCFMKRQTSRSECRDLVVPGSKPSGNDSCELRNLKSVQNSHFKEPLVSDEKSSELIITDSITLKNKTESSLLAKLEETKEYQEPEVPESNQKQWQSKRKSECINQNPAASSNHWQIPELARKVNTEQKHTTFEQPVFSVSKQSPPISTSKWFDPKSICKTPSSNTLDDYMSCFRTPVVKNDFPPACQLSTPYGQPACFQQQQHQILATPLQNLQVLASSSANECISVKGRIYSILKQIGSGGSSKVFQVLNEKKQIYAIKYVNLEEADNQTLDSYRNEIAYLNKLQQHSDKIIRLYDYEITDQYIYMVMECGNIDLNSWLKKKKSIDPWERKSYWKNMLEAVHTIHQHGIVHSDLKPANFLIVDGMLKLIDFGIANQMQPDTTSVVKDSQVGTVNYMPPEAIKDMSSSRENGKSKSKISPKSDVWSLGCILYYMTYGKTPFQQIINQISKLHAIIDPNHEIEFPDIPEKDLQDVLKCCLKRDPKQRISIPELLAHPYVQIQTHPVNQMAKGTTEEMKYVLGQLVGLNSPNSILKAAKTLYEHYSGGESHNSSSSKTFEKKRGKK
# [5] = tested on: T3, Receptor-type tyrosine-protein kinase FLT3 (Homo sapiens), P36888 [D835Y]; conditions: at 1 µM
# T3 sequence (whole entry): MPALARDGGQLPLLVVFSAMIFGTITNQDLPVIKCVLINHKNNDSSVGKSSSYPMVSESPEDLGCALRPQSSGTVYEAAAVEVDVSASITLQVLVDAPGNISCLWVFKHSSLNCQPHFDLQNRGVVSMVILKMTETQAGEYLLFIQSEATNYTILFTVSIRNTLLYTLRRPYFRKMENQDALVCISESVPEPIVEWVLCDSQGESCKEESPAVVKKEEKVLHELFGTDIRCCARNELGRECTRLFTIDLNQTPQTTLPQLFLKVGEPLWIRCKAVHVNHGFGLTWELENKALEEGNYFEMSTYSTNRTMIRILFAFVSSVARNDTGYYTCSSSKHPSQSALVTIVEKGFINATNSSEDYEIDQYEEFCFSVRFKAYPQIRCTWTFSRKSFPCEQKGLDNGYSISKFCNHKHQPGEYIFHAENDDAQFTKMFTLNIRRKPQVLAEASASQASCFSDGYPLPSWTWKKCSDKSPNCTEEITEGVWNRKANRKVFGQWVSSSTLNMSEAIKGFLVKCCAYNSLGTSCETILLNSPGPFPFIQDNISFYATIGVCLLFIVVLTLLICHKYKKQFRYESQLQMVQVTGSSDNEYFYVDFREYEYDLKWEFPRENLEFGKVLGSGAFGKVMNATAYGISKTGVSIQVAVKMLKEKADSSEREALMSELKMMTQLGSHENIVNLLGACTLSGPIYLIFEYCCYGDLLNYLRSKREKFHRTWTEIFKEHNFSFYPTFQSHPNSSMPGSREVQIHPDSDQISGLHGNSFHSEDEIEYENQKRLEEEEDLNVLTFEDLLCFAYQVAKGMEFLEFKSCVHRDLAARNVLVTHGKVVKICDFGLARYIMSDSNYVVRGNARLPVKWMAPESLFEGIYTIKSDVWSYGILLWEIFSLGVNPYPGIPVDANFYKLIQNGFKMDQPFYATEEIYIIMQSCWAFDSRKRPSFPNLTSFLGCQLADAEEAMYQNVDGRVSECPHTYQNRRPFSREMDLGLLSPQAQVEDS
# [6] = target: Vascular endothelial growth factor receptor 3 (Homo sapiens) (UniProt P35916); conditions: at 0.1 µM
# Vascular endothelial growth factor receptor 3 (Homo sapiens), sequence (P35916 whole entry): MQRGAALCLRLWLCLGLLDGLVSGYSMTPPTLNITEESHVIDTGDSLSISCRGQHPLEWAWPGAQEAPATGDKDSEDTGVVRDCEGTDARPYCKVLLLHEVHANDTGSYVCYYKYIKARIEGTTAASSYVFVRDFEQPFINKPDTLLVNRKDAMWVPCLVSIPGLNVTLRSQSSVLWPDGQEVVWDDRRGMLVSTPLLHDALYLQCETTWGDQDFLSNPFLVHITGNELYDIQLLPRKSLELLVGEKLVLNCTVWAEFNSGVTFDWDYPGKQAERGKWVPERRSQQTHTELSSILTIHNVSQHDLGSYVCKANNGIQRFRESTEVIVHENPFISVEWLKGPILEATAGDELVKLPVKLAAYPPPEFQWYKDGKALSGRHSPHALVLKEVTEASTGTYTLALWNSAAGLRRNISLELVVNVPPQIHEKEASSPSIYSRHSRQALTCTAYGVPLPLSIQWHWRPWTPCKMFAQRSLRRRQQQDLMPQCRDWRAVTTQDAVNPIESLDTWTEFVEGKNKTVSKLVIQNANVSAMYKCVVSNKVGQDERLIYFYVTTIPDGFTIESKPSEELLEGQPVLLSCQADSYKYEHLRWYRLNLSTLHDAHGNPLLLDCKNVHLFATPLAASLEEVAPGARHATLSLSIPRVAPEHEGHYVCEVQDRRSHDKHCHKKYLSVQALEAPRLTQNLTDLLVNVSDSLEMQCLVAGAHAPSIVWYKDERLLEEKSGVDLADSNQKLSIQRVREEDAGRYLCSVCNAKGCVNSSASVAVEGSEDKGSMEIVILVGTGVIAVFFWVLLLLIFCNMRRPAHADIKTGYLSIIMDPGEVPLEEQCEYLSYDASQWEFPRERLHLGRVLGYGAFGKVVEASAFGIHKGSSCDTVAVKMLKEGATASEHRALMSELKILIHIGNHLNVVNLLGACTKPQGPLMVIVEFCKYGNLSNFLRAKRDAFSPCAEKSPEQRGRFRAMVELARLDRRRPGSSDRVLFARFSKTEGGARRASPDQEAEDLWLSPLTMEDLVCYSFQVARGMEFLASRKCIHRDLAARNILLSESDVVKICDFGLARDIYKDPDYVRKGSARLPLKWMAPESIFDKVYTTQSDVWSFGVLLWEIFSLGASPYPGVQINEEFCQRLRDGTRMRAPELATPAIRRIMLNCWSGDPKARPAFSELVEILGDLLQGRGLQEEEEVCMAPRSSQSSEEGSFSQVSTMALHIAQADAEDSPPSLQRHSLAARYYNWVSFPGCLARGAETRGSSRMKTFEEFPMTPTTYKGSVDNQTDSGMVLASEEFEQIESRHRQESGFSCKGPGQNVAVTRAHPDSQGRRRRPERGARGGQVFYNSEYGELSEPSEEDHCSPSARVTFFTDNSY
# [7] = target: Vascular endothelial growth factor receptor 3 (Homo sapiens) (UniProt P35916); conditions: at 1 µM
# [8] = target: Macrophage colony-stimulating factor 1 receptor (Homo sapiens) (UniProt P07333); conditions: at 0.1 µM
# Macrophage colony-stimulating factor 1 receptor (Homo sapiens), sequence (P07333 whole entry): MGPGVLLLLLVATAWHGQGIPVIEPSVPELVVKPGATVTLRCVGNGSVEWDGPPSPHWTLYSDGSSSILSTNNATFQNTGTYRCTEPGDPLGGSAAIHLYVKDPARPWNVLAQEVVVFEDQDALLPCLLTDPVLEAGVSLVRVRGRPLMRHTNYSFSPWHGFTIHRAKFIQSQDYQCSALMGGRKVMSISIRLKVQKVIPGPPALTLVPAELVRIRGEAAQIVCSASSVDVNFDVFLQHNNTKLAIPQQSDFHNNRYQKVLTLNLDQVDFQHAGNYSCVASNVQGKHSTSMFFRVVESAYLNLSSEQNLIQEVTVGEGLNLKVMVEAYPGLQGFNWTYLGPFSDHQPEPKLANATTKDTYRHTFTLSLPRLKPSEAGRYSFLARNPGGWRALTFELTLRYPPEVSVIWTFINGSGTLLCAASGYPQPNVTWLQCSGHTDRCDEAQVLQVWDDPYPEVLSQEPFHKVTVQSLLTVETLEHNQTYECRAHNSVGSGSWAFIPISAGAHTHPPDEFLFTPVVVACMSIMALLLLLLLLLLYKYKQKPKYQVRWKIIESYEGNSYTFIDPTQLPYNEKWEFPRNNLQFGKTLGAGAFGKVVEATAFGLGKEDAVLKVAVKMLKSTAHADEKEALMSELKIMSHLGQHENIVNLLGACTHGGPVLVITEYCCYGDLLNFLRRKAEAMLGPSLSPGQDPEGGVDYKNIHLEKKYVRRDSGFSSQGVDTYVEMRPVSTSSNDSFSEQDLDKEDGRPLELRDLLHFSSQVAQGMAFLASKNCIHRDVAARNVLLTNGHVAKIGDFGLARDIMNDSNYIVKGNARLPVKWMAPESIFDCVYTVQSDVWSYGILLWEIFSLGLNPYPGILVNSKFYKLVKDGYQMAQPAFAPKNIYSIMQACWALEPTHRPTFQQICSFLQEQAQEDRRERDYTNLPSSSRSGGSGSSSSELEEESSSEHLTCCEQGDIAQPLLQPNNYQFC
# [9] = target: Macrophage colony-stimulating factor 1 receptor (Homo sapiens) (UniProt P07333); conditions: at 1 µM
# [10] = target: Tyrosine-protein kinase Fyn (Homo sapiens) (UniProt P06241); conditions: at 0.1 µM
# Tyrosine-protein kinase Fyn (Homo sapiens), sequence (P06241 2-537 limits assumed): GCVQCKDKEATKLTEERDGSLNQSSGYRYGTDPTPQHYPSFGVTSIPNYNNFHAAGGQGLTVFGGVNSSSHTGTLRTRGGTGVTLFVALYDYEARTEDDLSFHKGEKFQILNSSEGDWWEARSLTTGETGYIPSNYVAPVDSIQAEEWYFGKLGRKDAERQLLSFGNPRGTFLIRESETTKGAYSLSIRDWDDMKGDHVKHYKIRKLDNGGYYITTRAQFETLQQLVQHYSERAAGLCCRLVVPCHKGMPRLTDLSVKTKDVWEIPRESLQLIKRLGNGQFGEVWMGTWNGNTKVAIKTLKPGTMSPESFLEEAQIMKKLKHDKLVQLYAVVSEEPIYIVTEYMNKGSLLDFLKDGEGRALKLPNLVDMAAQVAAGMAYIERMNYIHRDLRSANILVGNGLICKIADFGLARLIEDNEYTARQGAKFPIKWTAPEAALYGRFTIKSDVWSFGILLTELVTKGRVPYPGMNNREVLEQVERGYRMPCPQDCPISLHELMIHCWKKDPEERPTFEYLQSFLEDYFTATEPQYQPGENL
SMILES,inhibition [1] [%],inhibition [2] [%],inhibition [3] [%],inhibition [4] [%],inhibition [5] [%],inhibition [6] [%],inhibition [7] [%],inhibition [8] [%],inhibition [9] [%],inhibition [10] [%]
CS(=O)(=O)Nc1ccc(N/C=C2\C(=O)Nc3ccccc32)cc1,9.7,-2.87,-1.15,-2.98,59.1,4.02,30.6,7.03,41.7,0.12
O=C1NC(=O)C(c2ccccc2Cl)=C1Nc1cccc(O)c1,-5.12,3.44,3.38,2.7,3.87,3.25,3.79,-1.08,2.71,1.1
CCN1CCC(CC(=O)Nc2n[nH]c3nc(-c4cccs4)c(Br)cc23)CC1,0.2,-3.36,-3.47,-6.26,10.7,1.17,2.51,-2.02,0.93,-0.42
Cc1cc(O)cc(C)c1/C=C/c1cncc(-c2nn[nH]n2)c1,8.64,3.41,4.38,7.11,-0.25,-9.76,,8.02,36.1,3.99
CS(=O)(=O)CCNCc1nc(-c2ccc3ncnc(Nc4ccc(F)c(Cl)c4)c3c2)cs1,-7.92,1.65,1.15,1.71,5.8,3.61,6.4,1.81,3.54,-1.21
NS(=O)(=O)c1cccc(-c2ccc3c(NC(=O)C4CC4)n[nH]c3c2)c1,2.04,0.99,-1.05,-4.5,-1.12,2.99,5.11,-0.02,2.28,1.2
COc1cc2ncn(-c3cc(O[C@H](C)c4ccccc4Cl)c(C(N)=O)s3)c2cc1OC,91.6,,,9.01,39.6,31.8,81.3,8.07,41.9,2
Cc1ccc(NC(=O)c2ccnc(N3CCCC3)c2)cc1-c1ccc(C(=O)NCC2CC2)cc1,6.52,3.7,4.57,15.4,1.51,-7.96,,1.57,2.74,-2.42
CNC(=O)c1cncc(/C=C/c2c(Cl)cccc2Cl)c1,5.75,3.89,7.28,17,-3.57,-7.73,,7.17,41.1,0.89
CCn1c(-c2nonc2N)nc2cnc(Oc3cccc(NC(=O)c4ccc(OCCN5CCOCC5)cc4)c3)cc21,17,4.54,2.83,10.3,-0.53,-0.39,0.92,1.4,2.86,1.07
CCn1c(-c2nonc2N)nc2cncc(C(=O)N3CC[C@H](N)C3)c21,19.1,4.34,8.01,16,-5.46,5.85,7.41,1.27,3.01,3.5
O=C1NC(=O)C(N2CCc3ccccc32)=C1c1ccc(Cl)cc1,6.39,3.88,2.74,7.71,14.7,1.62,0.97,4.95,4.62,4.56
COc1cc2c(cc1Nc1nc(N3CCc4ccccc43)c3cc[nH]c3n1)N(C(=O)CN(C)C)CC2,0.78,5.82,25.4,7.66,2.32,12.9,13.7,1.41,2.14,-1.37
NS(=O)(=O)c1ccc(N/N=C2\C(=O)Nc3ccc(C(=O)NCCc4c[nH]cn4)cc32)cc1,10.4,5.66,10.8,37.9,48,6.93,26.4,,15.4,3.46
Cc1ccc(C(=O)NC2CCCCC2)cc1-c1ccc(C(=O)NCC2CC2)cc1,-4.93,3,2.23,2.82,-1.53,3.84,5.49,-0.58,5.17,-0.84
CS(=O)(=O)CCNCc1ccc(-c2ccc3ncnc(Nc4ccc(OCc5ccccc5)c(Cl)c4)c3c2)o1,4.02,2.44,2.99,4.06,-0.19,3.02,2.54,-2.83,10,2.44
COc1cc(C=NNc2ncnc3c2cnn3-c2ccccc2)ccc1O,1.08,2.41,3.03,3.02,56.8,5.09,24.4,7.04,26.8,11
